Many of the other results were omitted from the sample, so hits are more common in it than they were.
Pf Dd2 growth: qHTS Primary assay for Inhibitors of Plasmodium falciparum Dd2 growth in vitro. AID 1347417, 2020. P. falciparum Dd2 growth, SYBR Green, 72 h. actives 4.3% (n = 120,000). Potency, µM (doses to about 28.9 µM), actives largely listed as inhibitors; active means well fitted inhibition curve with a large enough effect; further: nearly all actives have a fitted effect of over 65% in size
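Readout: SYBR Green fluorescence, 485 nm excitation, 535 nm emission, after ~16 h lysis at 37C. Before that, Dd2-infected red cells (2.5% hematocrit) grew 72 h with compound, 29 uM top final concentration.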
A number is an active result; – = inactive; ! = not active in a repeat; [ ] = dose if it differs, or a comment.

SMILES | Pf Dd2 growth
CC(=O)N1CCN([C@H]2[C@@H]3OC[C@@H](O3)[C@@H](NC(=O)Nc3cccc(C(F)(F)F)c3)[C@@H]2O)CC1 | –
Cc1cc(C(=O)NCC2(COc3ccccc3)C[C@@H](O)[C@@H](O)C2)n(C)n1 (stereo partly specified) | –
COCCNC(=O)[C@H]1C[C@H](Oc2ccccc2)CN1C(=O)CC(C)C | –
CN1[C@@H](CCC(=O)N2CCCC2)CNC(=O)[C@@H]2[C@H]1CCN2Cc1ccc(C(F)(F)F)cc1 | –
Cn1cccc1CN1CCC(n2cc[nH]c2=O)CC1 | –
Fc1ccccc1N1CCN(c2ncc3c(n2)CCN(Cc2cc(Br)cs2)C3)CC1 | –
COC(=O)CCC(=O)N[C@H]1CO[C@H]2[C@@H]1OC[C@H]2OCc1ccccc1 | –
O=C(Nc1ccc(Cl)cc1)c1cnn2c1NC(c1ccccc1)=CC2c1ccccc1 (stereo unspecified) | 3.2µM
Cn1cc(CNC(=O)C[C@@H]2C[C@H]3O[C@H](CNC(=O)NC4CCC4)[C@@H](O)[C@H]3O2)cn1 | –
OCCC1CN(c2cc(C(F)(F)F)ccn2)CCN1CC1CCCCC1 (stereo unspecified) | 13µM
CC1=C[C@@H](CNS(=O)(=O)c2ccc(C)cc2)[C@H](C(C)C)C[C@H]1CC(=O)N(C)Cc1cccnc1 | 13µM
C=CCNC(=O)c1ccc(-c2nnc3ccc(NC(=O)C4CCC4)cn23)cc1 | 3.2µM
O=C(C1CC=CC1)N1CCc2nn(Cc3ccccc3)c(=O)n2CC1 | –
OCCc1cc(CC2(NC3CCOCC3)COC2)no1 | –
Cc1cc(C)n(-c2ccc(F)cc2CN2CCC3(CC2)COC(=O)O3)n1 | –
CCOCCn1c(=O)[nH]c2cc(C(=O)NCc3nnc(C)o3)ccc21 | –
CCNC(=O)N[C@H]1CC[C@]2(C)CC[C@@H](C(C)C(=O)NC3CCCC3)[C@H](O)[C@H]2[C@@H]1C (stereo partly specified) | –
Cc1c(Cl)cccc1-n1ncc(C(=O)Nc2ccc(F)cc2F)c1C1CCN(C(=O)OC(C)(C)C)CC1 | –
Cc1ccccc1C(=O)N1CCc2nc(C3CC3)nc(-c3ccc(O)cc3)c2CC1 | 8.9µM
Fc1ccc(CN2CCOC[C@H]2c2ncc(-c3ccc(Cl)s3)[nH]2)cc1 | 11µM
CCN(CC)C1CCOC2(CCN(C(=O)c3cccnc3C)CC2)C1 (stereo unspecified) | –
Cc1ccc(-c2cc3c(=O)n(CCNC(=O)Cc4cccc(F)c4)ccn3n2)c(C)c1 | –
Cn1c(CN2CCOC[C@H]2c2ncc(-c3ccc(Cl)cc3)[nH]2)nc2ccccc21 | 10µM
Cc1ccn2c(Nc3ccccc3C)c(-c3ccccc3)nc2c1 | –
O=C(Nc1cccc(F)c1)N1CCc2nnc(C3CC3)n2CC1 | –
SMILES | Pf Dd2 growth
O=C1CCN(S(=O)(=O)c2ccccc2)CCCN(Cc2ccccc2)CCN1 | 8.9µM
COCCNc1ncccc1-c1noc([C@@H]2CCCN2Cc2ccc(C(=O)O)cc2)n1 | –
CCn1cc(S(=O)(=O)c2cccc(C)c2)c(=O)c2cc(F)c(N3CCCC(C)C3)cc21 (stereo unspecified) | –
CCOc1ccccc1CN1CCC2(CCN(C(=O)Cc3ccccn3)CC2)Oc2ccccc21 | 11µM!
Cc1ccc2nc(-c3ccccn3)c(Nc3ccc(F)cc3)n2c1 | 3.98µM
CN(Cc1cccc(F)c1)Cc1ccccc1C(F)(F)F | –
c1cc(N2CCCCC2)ccc1-c1n[nH]c(C2CCOC2)n1 (stereo unspecified) | –
O=C1Nc2ccccc2OCC12CCN(Cc1cccnc1)CC2 | –
Cn1nccc1C(=O)N1CCC(Oc2cccnc2)C1 (stereo unspecified) | –
Cc1cnn(CCC(=O)N[C@@H]2CN(Cc3ccccn3)C[C@H]2CN(C)C)c1 | –
COc1cccc(Nc2ncc(-c3cccc(N(C)C)c3)c3c2OCC3)c1 | –
Cc1ccc(-c2ncc(C(=O)Nc3ccc(F)c(F)c3)c(-c3ccncc3)n2)cc1 | –
c1ccc(-c2nnc3ccc(N4CCc5ccccc5C4)nn23)nc1 | –
COC[C@H]1CCCN1[C@@H]1[C@H](O)[C@H](CO)O[C@@H]1CN(Cc1cccc(Cl)c1)Cc1cccc(Cl)c1 | 0.71µM
N#Cc1ccc(C(=O)NCc2ccc3c(c2)CCN3C(=O)c2ccc(F)cc2)cc1 | 5µM
c1cncc(C2=NOC3(CCN(CC4CCCCC4)CC3)C2)c1 | –
c1cc2c(cc1N1CCC(N[C@H]3C[C@@H]4OCC[C@H]34)CC1)CCC2 | –
COc1ccccc1-c1ccc2ncc(Nc3ccccc3)n2n1 | 7.9µM
O=C(CCc1conc1-c1ccccc1)N1CCN(c2ccccc2Cl)CC1 | –
c1ccc(CCCNc2ncncc2-c2nc(-c3ccccc3)no2)cc1 | –
O=C(NCCn1nc(-c2ccccc2)ccc1=O)C1NCCc2[nH]cnc21 (stereo unspecified) | –
COc1cccc(NC(=O)Nc2cc(-c3cn4cccnc4n3)ccc2C)c1 | –
CCCNC(=O)C1CCC(Cn2c(=O)c3sccc3n(Cc3ccccc3C)c2=O)CC1 (stereo unspecified) | –
CCOC(=O)c1c(NC(=O)c2cc3ccccc3c(=O)o2)sc2c1CCC(C)C2 (stereo unspecified) | –
COc1ccc(-c2cn3c(n2)CO[C@@H](CNC(=O)C2CCCC2)C3)cc1 | –
SMILES | Pf Dd2 growth
Cc1cnc(C(=O)NC2C[C@H]3CC[C@@H](C2)N3C(=O)Cc2c(C)noc2C)cn1 (stereo partly specified) | –
O=C(NC1CCCC1)C1c2ccccc2C(=O)N(Cc2ccccc2)C12CCCC2 (stereo unspecified) | –
O=C1COCC2(CN1Cc1c(F)cccc1Cl)CN(c1ccc(C(F)(F)F)cn1)C2 | –
Cc1ccc(CN2CCCCCNC(=O)CC2c2ccccc2)o1 (stereo unspecified) | –
COCCOc1cc(-c2noc([C@@H]3CCCN3Cc3ccncc3)n2)ccn1 | –
N[C@H]1CN(C(=O)c2ccc(Cn3cnnn3)cc2)C[C@@H]1C1CC1 | –
CCCCCC(=O)Nc1nc2c(s1)C[C@@H]1[C@](C)(CO)[C@H](O)CC[C@@]1(C)[C@@H]2CC(=O)N(C)Cc1ccccc1 | –
O=C(CC1CCCC1)Nc1ccc2ncnc(N3CCCCC3)c2c1 | –
O=C(NCc1nnc2n1C(C(=O)NCc1ccc(F)cc1)CC2)C1CC1 (stereo unspecified) | –
COc1ccc(C(=O)N[C@H]2C[C@@H](Cc3cc(CN(C)C)on3)C2(C)C)cc1 | –
COc1ccccc1-c1nc2c(c(SCC(=O)Nc3c(C)cc(C)cc3C)n1)Cc1c(CO)cnc(C)c1O2 | –
COc1ccc(-c2cn3c(n2)sc2cc(C(=O)N4CCCCC4)ccc23)cc1 | –
C#CCNC(=O)[C@H]1O[C@H](CCN2CCOCC2)CC[C@@H]1O | –
CCCNC(=O)N1CCC(OC2CCN(S(C)(=O)=O)CC2)CC1 | –
Cn1cnnc1CC1CCN(C(=O)Nc2ccccc2)C1 (stereo unspecified) | –
CNc1ccc(-c2noc([C@@H]3CCCN3Cc3cnc4ccccc4c3)n2)cn1 | –
CCCCN1C(=O)[C@@H]2C[C@@H](O)CN2C2(CN(CC3CC3)C2)C1=O | –

Screening results (PubChem)
